# According to PubChem BioAssay (NCI):
# Compounds without any hit were thinned out: in the full panel of roughly 83,000, 20% have a hit.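 Single-concentration screen, 48 h exposure, 96-well plates. Endpoint: percent growth. Below 10 = active.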 Unmarked numbers belong to inactive results. Activity calls are given as the source filed them.
# Tests used:
# Assay in all cases: NCI-60 one-dose screen, 48 h (100 = growth as untreated, 0 = no growth, -100 = all killed)
# Conditions in all cases: 10 µM unless noted
# NCI-H23 lung = system: NCI-H23 lung
# NCI-H322M lung = system: NCI-H322M lung
# HOP-62 NSCLC = system: HOP-62 NSCLC
# NCI-H460 lung = system: NCI-H460 lung
# HOP-92 NSCLC = system: HOP-92 NSCLC
# NCI-H522 lung = system: NCI-H522 lung
# A549/ATCC NSCLC = system: A549/ATCC NSCLC
# 786-0 renal = system: 786-0 renal
# COLO 205 colon = system: COLO 205 colon
# DU-145 prostate = system: DU-145 prostate
Compound,growth (NCI-H23 lung) [%],growth (NCI-H322M lung),growth (HOP-62 NSCLC),growth (NCI-H460 lung),growth (HOP-92 NSCLC),growth (NCI-H522 lung),growth (A549/ATCC NSCLC),growth (786-0 renal),growth (COLO 205 colon),growth (DU-145 prostate)
COc1ccc(-c2cn3c(C(=O)Nc4ccccc4Cl)c(-c4ccccc4)c4c3n2CCCC4)cc1,86.8,102%,88.1%,75.2%,64.3%,76.7%,85.3%,90.8%,77.2%,86.2%
Cc1sc2ncnc(Sc3nc4ccccc4[nH]3)c2c1C,57,-18.4% (active),-62.6% (active),-78.9% (active),-12.1% (active),-78.6% (active),-55.1% (active),-94.7% (active),-74.6% (active),-83.2% (active)
O=C(Nc1ccc(-c2nc3ccc(NC(=O)c4ccc(Cl)cc4)cc3[nH]2)cc1)c1ccc(Cl)cc1,56,10.4%,29.2%,26.3%,41.2%,-65.6% (active),4.64% (active),-22.8% (active),-74.3% (active),44.1%
COC(=O)C1=Nc2ccc(F)cc2/C1=C/c1sc(=S)[nH]c1O,28.6,29%,18.6%,3.2% (active),22.9%,-33.3% (active),17.7%,9.99% (active),-2.37% (active),11.9%
COc1ccc(/C=C/C(=O)c2c(C)nc3ccccc3c2/C=C/c2ccccc2)cc1O,50.6,42.3%,88.6%,22.8%,65.6%,14.9%,39.5%,99.4%,109%,45.7%
COc1ccc(-c2cn[nH]c2-c2ccc(OC)c(O)c2)cc1,92.8,98.6%,66.4%,76.6%,61.5%,45.6%,76%,92.5%,116%,96.9%
CCOC(=O)c1c2c(n3cccc(Cl)c13)C(=O)c1ncccc1C2=O,34.2,26.5%,41.9%,10%,87.6%,81.3%,38.4%,73.9%,73.5%,45.8%
CCN1C(=O)N(CC)C2C1NN=c1s/c(=C3\C(=O)N(CC(C)(C)C)c4ccccc43)c(=O)n12 (stereo not given),45,60.5%,47%,4.52% (active),78.6%,-4.26% (active),30.1%,39.9%,-38.1% (active),6.12% (active)
CN(C)CCCNCc1ccc(-c2ccc(F)c(Cl)c2)o1,77.1,65%,19.2%,-58.4% (active),35.7%,19.5%,-50.5% (active),49.6%,-90% (active),19.7%
COc1cccc(C(=O)Cn2cc(/C=C(\C#N)S(=O)(=O)c3ccccc3)c3ccccc32)c1,90.4,96.7%,83.1%,57.5%,68.8%,88%,93.1%,99.3%,90.7%,105%
CCOc1cccc(/C=N/NC(=O)C(=O)Nc2cccc(C(F)(F)F)c2)c1O,43.4,30.7%,39.1%,15.2%,43.8%,-0.686% (active),21.3%,23%,11.5%,39.8%
